An excerpt weighted towards active compounds, which were near 3.6% of everything screened.
mHTT CaM bind: inhibitors of human mutant huntingtin-calmodulin interaction. AlphaScreen His-mHTT/GST-CaM binding, luminescence. actives 3.6% (n = 190,000). inhibition, % at 15 µM
Pf apPOL inh: Pf-apPOL DNA polymerase inhibition | Recombinant Pf-apPOL, molecular beacon fluorescence, 1.5 h | actives 0.25% (n = 210,000) | AID 1794808 | inhibition, % at 10 µM
Each line names hits and unclear results; the compound was inactive in the other large screens. Cut-off read from the data, not from the text of the source: active = inhibition above about 50%; inactive = the rest.

Cc1nc2cccc(-c3cc(-c4ccccc4O)[nH]n3)c2o1	mHTT CaM bind 67
Cc1oc(C2CCN(C(=O)c3ccc(C(C)(C)C)cc3)CC2)nc1C(=O)N1CCCCC1	none
Cc1ccnc(Nc2nc(CC(=O)NCc3ccco3)cs2)c1	mHTT CaM bind 68
CCC(=O)N1CCc2cc(Br)cc(S(=O)(=O)Nc3ccc4c(c3)OCO4)c21	none
O=C(c1ccc(F)c(Cl)c1)N1CCC(n2c(-c3ccco3)nc3cccnc32)C1 (stereo unspecified)	mHTT CaM bind 98
CCc1ccc(CNC(=O)C2CCN(c3cncnc3N3CCCC3)CC2)cc1	none
Cc1ccc(S(=O)(=O)N2CCC(=O)N([C@H](COCc3cccc(Cl)c3)Cc3ccccc3)CC2)cc1	none
CCOc1ccc(C(=O)N2CCN=C2N2CCN(c3cccc(Cl)c3)CC2)cc1	mHTT CaM bind 100.1
O=C(c1ccccc1)N1CCC(CCNS(=O)(=O)c2cccc(Cl)c2)CC1	mHTT CaM bind 50.1
O=C(NCc1cccc(Cl)c1)C1CCn2c(nc3ccccc32)C1 (stereo unspecified)	none
Cc1noc(COC2CCN(C(=O)c3c[nH]c4ccccc34)CC2)n1	none
COc1ccc(OCC2c3cc(OC)c(OC)cc3CCN2C(=O)c2c(F)cccc2F)cc1 (stereo unspecified)	Pf apPOL inh 82
COc1cccc(NC(=O)c2cc(C)n3nc(C)cc3n2)c1	none
O=[N+]([O-])c1cccc(NCn2nnc3ccccc32)c1	none
Cc1ccc(NC(=O)c2cc(S(=O)(=O)NCCc3ccccc3)ccc2F)cc1Cl	none
COc1ccc(Cl)cc1NC(=O)N1CCN(CCc2ccccc2)CC1	none (no result: mHTT CaM bind)
O=C(NC1CCCCC1)c1nn2c(c1Cl)NC(c1cccs1)CC2C(F)(F)F (stereo unspecified)	none
Cn1c(C(=O)NC2CC2)cc2c1CCN(Cc1ccc(F)cc1)C2	none
Cc1cc(C(=O)Nc2nnc(-c3ccno3)o2)no1	none
COc1ccc(C=C2Oc3cc(OC(C)=O)ccc3C2=O)cc1OC	none
O=S(=O)(NCCNc1ccc(Nc2ccccn2)nn1)c1ccccc1C(F)(F)F	mHTT CaM bind 97.0
COc1ccc(NCC2CCCCC2)cc1	mHTT CaM bind 73.4
Cc1nnc(C)c2c(C)n(C(C)c3ccccc3)c(C)c12 (stereo unspecified)	mHTT CaM bind 74
NS(=O)(=O)c1ccc(C(=O)Nc2ccc(Nc3ccc(-n4cccn4)nn3)cc2)cc1	mHTT CaM bind 95.3
COC(=O)c1ccc(NCc2cccs2)cc1	none
COc1cc(-c2c(C#N)c(N)nc3sc(C(N)=O)c(N)c23)cc(OC)c1OC	mHTT CaM bind 65.0
O=C(c1cccnc1)N1CCCC(c2nncn2-c2ccccc2)C1 (stereo unspecified)	none
CC(C)CCN1CCCC(c2nc(-c3cnccn3)n[nH]2)C1 (stereo unspecified)	none
O=C1CC(NCCCN2CCOCC2)C(=O)N1c1ccc(N=Nc2ccccc2)cc1 (stereo unspecified)	none
CN1CCN(CCNC(=O)CC2CCN(S(=O)(=O)c3ccc(Cl)s3)CC2)CC1	none
CCC(=O)N1CCc2sc(C(=O)N3CCN(c4cccc(Cl)c4)CC3)cc2C1	none
O=C(c1ccc(F)cc1)N1CCC(CCNS(=O)(=O)c2ccccc2Cl)CC1	none
COc1ccc(C2N(c3ccc(OC)c(Cl)c3)C(=O)C3CCCN32)cc1 (stereo unspecified)	none
Cc1cc(C)cc(-n2cc(-c3ccc4c(c3)OCO4)[nH]c2=O)c1	none
Cc1ccccc1C(=O)Nc1nnc(C2CC(=O)N(c3ccc(S(C)(=O)=O)cc3)C2)o1 (stereo unspecified)	none
Oc1ccc(Cl)c(C(Nc2ccccn2)c2ccc3cccnc3c2O)c1 (stereo unspecified)	mHTT CaM bind 100
Cc1ccc(C)c(N2CCN(C(=O)CCC(=O)N3CCCn4nc(C)cc43)CC2)c1	none
Cc1cc(F)ccc1NC(=O)C1CCc2sc(C(=O)N3CCCC3)cc2C1 (stereo unspecified)	none
Clc1nc(NCc2ccco2)nc(Oc2ccccc2)n1	mHTT CaM bind 53
CC(=O)Nc1ccc(-c2noc(C3CCCN(C(=O)c4cccs4)C3)n2)cc1 (stereo unspecified)	none
CCCCCCN1C[C@H](n2cc(-c3ccc(F)cc3)nn2)[C@@H](O)C[C@@H]1c1ccc(OC)cc1	mHTT CaM bind 67
Cc1ccc(CNC(=O)c2ccc3c(c2)CC(=O)N3C)o1	none
O=c1c2c(nc(SCc3c(F)cccc3Cl)n1-c1ccccc1)CCS2	none
COc1ccc(C(=O)Nc2ccc(N(C)C)cc2)cc1[N+](=O)[O-]	mHTT CaM bind 58
O=c1cccnn1CCNS(=O)(=O)c1ccccc1C(F)(F)F	none
Cc1ccc(C(=O)N2CCC(n3c(-c4ccco4)nc4cccnc43)C2)cc1C (stereo unspecified)	mHTT CaM bind 72
COc1cc(OC)cc(C2=Cc3ccccc3C(CC(C)=O)N2c2ccc(C#CCCO)cc2)c1 (stereo unspecified)	none
Oc1ccccc1C(Nc1nccs1)c1ccc2cccnc2c1O (stereo unspecified)	mHTT CaM bind 100
O=C(Nc1ccc(F)cc1F)c1noc2c1CCCCC2	none
CNC(=O)N1CCc2c(c(-c3nc(-c4ccc(F)cc4)no3)nn2C)C1	none
CC(=O)c1ccc(N2CC(C)OC(C)C2)c([N+](=O)[O-])c1 (stereo unspecified)	none (no result: mHTT CaM bind)
O=C(c1cccc2c1NC(c1ccc(Cl)cc1Cl)C1CC=CC21)N1CCOCC1 (stereo unspecified)	none
COc1cc(OC)cc(C(=O)Nc2c3c(nn2-c2cccc(C)c2)CSC3)c1	none
Oc1c(CN2CCN(Cc3ccc4cccnc4c3O)CC2)ccc2cccnc12	mHTT CaM bind 100.3
COc1ccccc1OCC(=O)Nc1ccc(C(C)=O)cc1	none
COc1ccc(-c2nc(C(=O)NC3CC3)cs2)c(Cl)c1	Pf apPOL inh 94
O=C(Nc1ccc(F)c(Cl)c1)c1cc(S(=O)(=O)NCCc2ccccc2)ccc1F	mHTT CaM bind 76
CCC(=O)N1N=C(c2ccc(C)cc2)CC1c1cc2cc(OC)ccc2nc1Cl (stereo unspecified)	none
O=C(NCc1cccc(Cl)c1)c1cc2n(n1)CCCN(Cc1ccccc1)C2=O	none
CCN1CCN(C(=O)c2cnc(-c3ccccc3)nc2N2CCSCC2)CC1	none
O=C(NCCc1ccccc1)N1CC2CC1CC2NS(=O)(=O)c1ccccc1 (stereo unspecified)	none
O=[N+]([O-])c1cc2c(cc1C=Nc1ccc(Cl)c(Cl)c1)OCO2	none
COc1cc(/C=C2N=C(/C=C/c3cccc(Cl)c3Cl)OC\2=O)cc(OC)c1OC	none
OCCCn1c(-c2ccc(F)cc2)csc1=Nc1ccc(F)cc1	mHTT CaM bind 59
O=[N+]([O-])c1cc(Cl)ccc1NCCNS(=O)(=O)c1ccccc1	none
